Measurements taken from PubChem BioAssay (NCI).
This is part of a sample that, as a whole, favours compounds with a hit. Of some 83,000 tested, about 20% had one in any assay.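 96-well plates, one dose, 48 hours. Percent growth reported; active if below 10.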 Unmarked numbers belong to inactive results. Activity calls are given as the source filed them.

Experiments:
Experiment in all cases: NCI-60 one-dose screen, 48 h (100 = growth as untreated, 0 = no growth, -100 = all killed)
NCI-H23 lung = details: 10 µM unless noted
NCI-H226 lung = details: 10 µM unless noted
NCI-H322M lung = details: 10 µM unless noted
NCI-H460 lung = details: 10 µM unless noted
786-0 renal = details: 10 µM unless noted
COLO 205 colon = details: 10 µM unless noted
DU-145 prostate = details: 10 µM unless noted
K-562 leukemia = details: 10 µM unless noted
MALME-3M melanoma = details: 10 µM unless noted
MDA-MB-231 breast = details: 10 µM unless noted
RXF 393 renal = details: 10 µM unless noted
SF-268 CNS = details: 10 µM unless noted
SF-295 CNS = details: 10 µM unless noted
SF-539 CNS = details: 10 µM unless noted
M14 melanoma = details: 10 µM unless noted
A549/ATCC NSCLC = details: 10 µM unless noted
UACC-257 melanoma = details: 10 µM unless noted
HOP-92 NSCLC = details: 10 µM
NCI-H522 lung = details: 10 µM
HOP-62 NSCLC = details: 10 µM unless noted

| SMILES | growth (NCI-H23 lung) | growth (NCI-H226 lung) | growth (NCI-H322M lung) | growth (NCI-H460 lung) | growth (786-0 renal) | growth (COLO 205 colon) | growth (DU-145 prostate) | growth (K-562 leukemia) | growth (MALME-3M melanoma) | growth (MDA-MB-231 breast) | growth (RXF 393 renal) | growth (SF-268 CNS) | growth (SF-295 CNS) | growth (SF-539 CNS) | growth (M14 melanoma) | growth (A549/ATCC NSCLC) | growth (UACC-257 melanoma) | growth (HOP-92 NSCLC) | growth (NCI-H522 lung) | growth (HOP-62 NSCLC) |
| --- | --- | --- | --- | --- | --- | --- | --- | --- | --- | --- | --- | --- | --- | --- | --- | --- | --- | --- | --- | --- |
| CCCCCCCCCC(C)NC(=O)CCl (stereo unspecified) | 90% | 96.5% | 96.6% | 107% | 93.1% | 113% | 102% | 97.3% | 93.8% | 93% | 101% | 95.1% | 99.8% | 99.9% | 107% |  |  |  |  |  |
| O=C(O)CS(=O)c1ccc(Cl)cc1 (stereo unspecified) | 106% | 103% | 87.7% | 104% | 95.7% | 107% | 109% | 81.8% | 99.8% | 118% | 103% | 109% | 94.9% | 106% | 102% | 103% | 99.3% |  |  |  |
| COc1ccc(NC(=O)/C=C(C)/C=C/C=C(C)/C=C/C2=C(C)CCCC2(C)C)cc1 | 93.4% | 78.2% | 90.8% | 30.6% |  | 33% | 101% | 46.7% | 68.1% | 38.3% | 79.4% | 81.4% | 80% | 32.8% |  | 39.9% | 87.4% | 62% |  |  |
| Cc1ncc(C(=O)Nc2ccc(CN3CCN(C)CC3)c(C(F)(F)F)c2)cc1C#Cc1c(N)ncc2ccc(F)cc12 | -79.4% (active) | 19.5% | -89.7% (active) |  | -70.5% (active) |  | -88.6% (active) | -57.1% (active) | -79.6% (active) | -88.9% (active) | -88.1% (active) | 20% | 42% | -93.6% (active) | -74.9% (active) | -69.9% (active) | -18.6% (active) | -29.9% (active) | 37.3% |  |
| COc1ccc(/C=C2\CCCC3=C2N=C2SC=NN2C3c2ccc(OC)c(OC)c2)cc1OC (stereo unspecified) | 39.7% | 45.3% | 38.3% | 44% | 70.2% | 22.7% | 24.9% | 26.9% |  | 55.2% | 50.4% | 41.6% | 46.1% | 37.4% | 47.5% | 31.9% | 54.6% |  |  |  |
| OCC(O)C(O)CC1SCCS1 (stereo unspecified) |  | 91.9% | 109% | 108% | 96% | 106% | 108% | 83% | 101% | 114% | 102% | 99.4% | 104% | 103% | 97.9% | 101% | 105% | 104% |  |  |
| O=C(OCC1CC2(Cl)C(Cl)=C(Cl)C1(Cl)C2(Cl)Cl)C1C(C(=O)OCC2CC3(Cl)C(Cl)=C(Cl)C2(Cl)C3(Cl)Cl)C2(Cl)C(Cl)=C(Cl)C1(Cl)C2(Cl)Cl (stereo unspecified) |  | 99.2% | 98.4% | 114% | 94% | 99.7% | 97.4% | 94.7% | 98.6% | 109% | 104% | 100% | 94.8% | 97.9% | 98.5% | 103% | 113% |  |  | 108% |
| CC(=O)Nc1nc(C)c(C(=O)N/N=C/N2CCOCC2)s1 |  | 99.8% | 115% | 113% | 77.1% | 127% | 109% | 174% | 114% | 109% | 119% | 103% | 110% | 105% | 113% | 111% | 118% | 48.4% | 25.3% |  |
| CC[N+](C)(C)N |  | 89.9% | 93.2% | 108% | 100% | 112% | 118% | 103% | 112% | 106% | 94.3% | 110% | 104% | 109% |  | 105% | 110% |  |  | 111% |
| O=C(Nc1ccc(-n2cc(-c3ccncc3)c(-c3ccc(Cl)c(O)c3)n2)cc1)c1cc(C(F)(F)F)cc(C(F)(F)F)c1 |  | 94.3% | 116% | 36.7% | 38.4% | 70.1% | 74.2% | 29.7% | 102% | 46.3% | -42.6% (active) | 61.8% | 25% | 50.9% | 45.1% | 52.2% | 63.2% |  |  | 53.9% |
